Assay outcomes from PubChem.
Peg3 promoter: Peg3 promoter activity inhibition. HeLa PEG-Prom luciferase reporter, luminescence, overnight. actives 1.7% (n = 360,000). inhibition, % at 20 µM;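 active = inhibition of at least 50% at 20 µM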
MITF TRPM1 inh: reduces MITF-dependent TRPM1 promoter luciferase signal; SK-MEL-5 TRPM1 promoter luciferase, 24 h; inhibition, % at 12.5 µM; actives 0.83% (n = 330,000);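 active = mean inhibition across replicates of 60% or more, whatever share of single replicates reaches that level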
CF NFkB inh: inhibitors of cystic fibrosis induced NF-kB | KKLEB NF-kB-GFP reporter, PAF-induced, GFP fluorescence overnight | inhibition, % at 5 µM | actives 0.86% (n = 360,000) | AID 588850;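 active = at least 50% inhibition at 5 µM, scaled per plate between neutral and stimulator controls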;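 note: PAF is a Pseudomonas aeruginosa culture filtrate used as stimulus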
HIF-2a block: inhibitors of HIF-2a. 786-0 RCC cells HIF-2a reporter, luciferase luminescence, overnight. inhibition, % at 18.8 µM. actives 0.72% (n = 360,000). AID 624352;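 active = inhibition of the luminescence signal of 40% or more relative to plate controls, in a single-dose primary screen at 18.75 µM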
KKLEB cytotox: reduces viability of KKLEB cystic fibrosis airway cells. KKLEB CF airway cells viability, ATPlite luminescence, overnight; hits give low values; cells stimulated with P. aeruginosa culture filtrate. activity change (cytotoxicity), % at 5 µM. actives 0.36% (n = 360,000). AID 602141;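 active = corrected activity change at or below -50% at 5 µM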
Shn3 inh set2: reduces Shn3 3'UTR luciferase signal in osteoblasts; Clone20 osteoblast Shn3 3'UTR firefly luciferase, 24 h; inhibition, % at 12.5 µM; actives 0.52% (n = 360,000); AID 588674;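 active = mean inhibition of at least 75% with every replicate also reaching 75%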
Numbers stand for hits; n = inactive; u = inconclusive; x = no result given; ! = not confirmed by another sample. Shown are actives, neighbours in structure and some others; about 2.8% of the full set was active somewhere.

SMILES	Peg3 promoter	MITF TRPM1 inh	CF NFkB inh	HIF-2a block	KKLEB cytotox	Shn3 inh set2
CCOC(=O)C1(CC2CCCCO2)CCN(S(=O)(=O)c2c(C)nn(C)c2C)CC1 (stereo not given)	n	n	n	n	n	n
CCOC(=O)c1c(NC(=O)c2nn(CC)cc2Br)sc(C)c1C	n	n	n	n	n	84
COc1ccccc1-c1nnc(NC(=O)c2ccc3c(c2)OCO3)s1	n	n	59	n	-56	n
CCN1CCN(Cc2ccc(NC(=O)c3cc(NC(=O)c4cc(C)on4)cc(OC)c3)cc2C(F)(F)F)CC1	57.4!	n	n	n	n	n
O=C(Nc1cc(S(=O)(=O)N2CCOCC2)ccc1N1CCOCC1)c1ccc([N+](=O)[O-])s1	n	83	n	n	n	n
CCc1nnc(NC(=O)CCC(=O)N2CCC(Cc3ccccc3)CC2)s1	n	n	n	n	n	n
O=C(Nc1ccccc1)Nc1ccc(Br)cc1F	n	n	n	n	n	n
CC(C)Cc1ccc(C(=O)NCCOc2ccccc2)o1	n	n	n	n	n	n
O=C1NC(=S)N/C1=C/c1ccc2c(c1)OCO2	72	n	78	n	n	n
COc1ccc(CCNc2c3ccccc3nc3ccccc23)cc1OC	72.8	n	n	50.9	n	n
NC(CO)c1csc(Nc2ccc(C(=O)c3ccccc3)cc2)n1 (stereo not given)	n	x	n	n	n	n
CC(C)=C[C@H]1C[C@H](C)[C@H]2CC[C@H](C)c3c(O[C@@H]4OC[C@@H](O)[C@H](O)C4O)c(O)c(C)c1c32 (stereo not given in full)	n	n	n	n	n	n
O=C(c1ccco1)N1CCN(c2ccc([N+](=O)[O-])cn2)CC1	n	n	n	n	n	n
OCCC1CN(C2CCC2)CCN1Cc1ccc(F)c(F)c1 (stereo not given)	n	n	n	n	n	n
O=[N+]([O-])c1cccc(/C=N/Nc2nnc(-c3ccccc3)c(-c3ccccc3)n2)c1	n	n	n	n	n	n
NC(Cc1ccc(Cl)cc1)c1csc(Nc2ccc(C(=O)c3ccccc3)cc2)n1 (stereo not given)	97.0	x	n	n	n	n
CC(C)(C)c1cc[n+](/C(C(=S)Nc2ccccc2F)=C(/[O-])c2ccc3c(c2)OCCO3)cc1	n	n	n	n	n	n
Cc1cc(NC(=O)CCCN2C(=O)/C(=C/c3cccs3)SC2=S)no1	n	n	n	n	n	n
Cn1c(SCC(=O)Nc2ccc3c(c2)OCO3)nnc1C(F)(F)F	n	n	n	n	n	n
CCN1C(=O)[C@@H]2[C@@H]3CN(S(=O)(=O)c4ccc(C)cc4)[C@@H](c4ccccc4)[C@@H]3C(=O)C[C@@H]2C1=O	n	x	n	n	n	n
Cn1c(N)c(C(=O)COC(=O)c2ccccc2C(=O)c2ccccc2)c(=O)n(C)c1=O	n	x	n	n	n	n
COc1ccc(C2c3c(-c4ccccc4O)n[nH]c3C(=O)N2CCc2ccc(OC)c(OC)c2)cc1 (stereo not given)	n	n	n	n	n	n
CC(=O)c1ccc(N2CCN(c3ccc(S(=O)(=O)NCCCN(C)C)cc3[N+](=O)[O-])CC2)cc1	79	n	n	n	n	u
O=C(CCNC(=O)c1ccc(Cl)cc1)NCc1ccco1	n	n	n	n	n	n
CC(C)(C)c1nnc(N/N=C/c2ccccc2)n(N)c1=O	n	n	n	n	n	n
SMILES	Peg3 promoter	MITF TRPM1 inh	CF NFkB inh	HIF-2a block	KKLEB cytotox	Shn3 inh set2
Cc1ccc(S(=O)(=O)N(C(=O)c2ccco2)c2cc3sc(=O)oc3c3ccccc23)cc1	n	n	64	n	n	n
COc1ccc2nc(C)cc(NCc3cccc(C(F)(F)F)c3)c2c1	n	69	n	n	n	n
CC1CC(C)CN(S(=O)(=O)c2ccc3oc(=O)ccc3c2)C1 (stereo not given)	n	n	n	n	n	n
COc1cc(C(=O)NCC(c2ccco2)N2CCCC2)ccc1OCc1ccc(Cl)cc1Cl (stereo not given)	56	x	n	n	n	n
COc1ccc2cc3cc(C(=O)NCCc4ccc(OC)c(OC)c4)oc3nc2c1	53.4	65.1	n	n	n	n
O=C1c2ccccc2C(=O)N1CCN1CCCCC1	n	n	n	n	n	n
Cc1ccc(C(=O)COC(=O)c2ccc3c(c2)C(=O)N(c2cccc4ncccc24)C3=O)cc1	101.5	n	n	n	n	n
O=C(NC1CCCCC1)C(c1ccncc1)N(Cc1ccccc1)C(=O)c1ccc(-c2ccccc2)[nH]1 (stereo not given)	n	n	n	n	-50	n
CC(C)(C)n1ncc2c(=O)n(Cc3cccc(Cn4cnc5c(cnn5C(C)(C)C)c4=O)c3F)cnc21	n	n	n	n	n	89
COC(=O)c1c(N)[nH]c(C(=O)c2ccccc2)c1-c1ccccc1Br	x	x	x	n	x	x
CC(C)NC(=O)c1nc2c(nnn2Cc2cccc(Cl)c2)c(=O)[nH]1	n	n	n	n	n	n
O=C(NCc1ccccc1)c1cc(C2COCCN2C(=O)C2CC2)on1 (stereo not given)	n	x	n	n	n	n
O=C(C=Cc1cccnc1)c1ccccc1	78.8	n	n	n	n	n
CCN(CC)CCNc1c(C)cc(CO)c(Cl)c1C	72	x	n	n	n	n
O=C1/C(=C/c2ccccc2)CN(C(=O)CCN2CCOCC2)C/C1=C\c1ccccc1	96	101	90	85	n	n
O=S(=O)(c1cc(F)ccc1F)N1CCN(c2ncnc3ccccc23)CC1	n	n	n	n	n	88
COCc1cc(C)nc(OCC(=O)N/N=C/c2ccc(-c3cc([N+](=O)[O-])ccc3Cl)o2)c1C#N	54	n	n	n	n	n
CCC1CCCCN1CCCNC(=O)c1cn(CC)c2ccc(S(=O)(=O)N3CCc4ccccc4C3)cc2c1=O (stereo not given)	76.7	n	n	n	n	n
CC(C)N(C(=O)COC(=O)c1ccccc1C(=O)c1ccc(Cl)c([N+](=O)[O-])c1)C(C)C	74	n	n	n	n	n
Cc1c(OCC(=O)NC2CC(C)(C)NC(C)(C)C2)ccc2c3c(c(=O)oc12)CCC3	n	n	n	n	n	n
Cc1ccc(N2CC(C(=O)Nc3ccc(S(=O)(=O)N4CCOCC4)cc3)CC2=O)cc1Cl (stereo not given)	n	n	n	n	n	n
CC[C@@H](C)[C@H](NC(=O)Cc1c(C)c2cc3c(C)c(C)oc3c(C)c2oc1=O)C(=O)O	n	n	n	n	n	n
CCN1CCN(Cc2ccc(NC(=O)c3cc(NC(=O)c4cnn(-c5ccccc5)c4N)cc(OC)c3)cc2C(F)(F)F)CC1	n	79.3	n	n	n	n
CCN(c1ccccc1)c1nc(Cl)nc2c1cnn2C	n	n	n	n	n	n
O=C1N(c2ccccc2)C[C@@H]2C[C@@H](c3cc4ccccc4o3)N3CCC[C@@]123	104.6	n	87.2	n	-65.7	97.2
CC(=O)C1CCC2C3CCC4=CC(=O)CCC4(C)C3(F)C(O)CC12C (stereo not given)	n	n	60.9	n	n	n
COc1nc(C)ccc1-c1noc(-c2cccnc2)n1	n	n	n	n	n	n
Cc1ccc(NC(=O)CSCc2cc(=O)n3cc(C)sc3n2)cc1	n	n	n	n	n	n
